Reference: PubChem BioAssay (NCI)
This is part of a sample that, as a whole, favours compounds with a hit. Of some 79,000 tested, about 15% had one in any assay. The source made the active and inactive calls. Rule as the data show it: active = growth inhibition above about 70%; inactive = the rest.

How the values were obtained:
[1] = NCI Yeast Anticancer Drug Screen. Data for the rad50 strain (AID 155);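 also: 0% = growth of vehicle-only cultures of the same strain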; conditions: S. cerevisiae rad50 strain growth inhibition, active compounds read high
Procedure, shortened: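 Yeast carrying a defined DNA repair defect were exposed to test compounds, and growth was compared with vehicle-treated controls to give percent inhibition.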

[2] = NCI Yeast Anticancer Drug Screen. Data for the mec2-1 strain (AID 157); conditions: S. cerevisiae mec2-1 strain, active compounds read high
Procedure, shortened: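 Yeast mec2-1 mutant treated with compound. Readout: growth inhibition vs vehicle controls.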

[3] = NCI Yeast Anticancer Drug Screen. Data for the sgs1 mgt1 strain (AID 161);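 also: 0% = growth of cultures given vehicle only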; conditions: S. cerevisiae sgs1 mgt1 strain, active compounds read high
Procedure, shortened: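 Inhibition of yeast growth, normalised to vehicle-treated controls, is reported for a strain bearing genetic alterations in DNA damage repair.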

[4] = NCI Yeast Anticancer Drug Screen. Data for the cln2 rad14 strain (AID 165);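 also: 0% = growth equal to vehicle treated cultures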; conditions: S. cerevisiae cln2 rad14 strain, active compounds read high
Procedure, shortened: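 cln2 rad14 yeast strain; compound exposure; growth inhibition read vs vehicle controls.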

[5] = NCI Yeast Anticancer Drug Screen. Data for the bub3 strain (AID 167); conditions: S. cerevisiae bub3 mutant strain, active compounds read high
Procedure, shortened: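 Compounds were applied to a genetically altered yeast strain carrying a cell-cycle control defect. Growth inhibition was scored against vehicle-treated controls.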

[6] = NCI Yeast Anticancer Drug Screen. Data for the mlh1 rad18 strain (AID 175); conditions: S. cerevisiae mlh1 rad18 strain growth inhibition, active compounds read high
Procedure, shortened: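 Yeast w/ defined DNA-repair lesions; compound exposure; growth vs vehicle controls → % inhibition.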

[7] = at 5.0 µM (retest, dose inferred, filed as 0.5)
[8] = at 50.0 µM (retest, dose inferred, filed as 5.0)

Measured: growth inhibition

CCCCCCCCCCCC[n+]1cc2ccccc2cc1C
active: [1]; [7] 98% | [1]; [8] 98% | [1]; at 50.0 µM 91.7% | [2]; [7] 99% | [2]; [8] 99% | [2]; at 50.0 µM 90.8% | [3]; [7] 98% | [3]; [8] 99% | [3]; at 50.0 µM 88.5% | [4]; [7] 97% | [4]; [8] 99% | [4]; at 50.0 µM 86.7% | [5]; [7] 99% | [5]; [8] 99% | [5]; at 50.0 µM 93.2% | [6]; [7] 97% | [6]; [8] 98% | [6]; at 50.0 µM 90.8%

CC(C)CCCCCCCCCCCCC(=O)NCC(=O)NC1C(O)C(O)C(Nc2ncnc3nc[nH]c23)OC1C(O)CO (stereo not given)
inactive: [1]; [7] 25% | [1]; [8] 53% | [1]; at 50.0 µM 34.5% | [2]; [7] 26% | [2]; [8] 46% | [2]; at 50.0 µM 25.9% | [3]; [7] 7% | [3]; [8] 43% | [3]; at 50.0 µM 52.2% | [4]; [7] 5% | [4]; [8] -14% | [4]; at 50.0 µM 47.9% | [5]; [7] 18% | [5]; [8] 63% | [5]; at 50.0 µM 52.4% | [6]; [7] 44% | [6]; [8] 63% | [6]; at 50.0 µM 53.9%

CCCCC#C[I+]c1ccccc1
inactive: [1]; [7] 66% | [1]; [8] 66% | [2]; [7] 46% | [2]; [8] 46% | [3]; [7] 54% | [3]; [8] 54% | [4]; [7] 58% | [4]; [8] 58% | [5]; [7] 32% | [5]; [8] 32% | [6]; [7] 65% | [6]; [8] 65%
active: [1]; at 50.0 µM 90.5% | [2]; at 50.0 µM 93% | [3]; at 50.0 µM 93.2% | [4]; at 50.0 µM 91.2% | [5]; at 50.0 µM 87.5% | [6]; at 50.0 µM 89.3%

CC1=C(C(=O)Nc2ccc([N+](=O)[O-])cc2)C(c2ccccc2F)C(C(=O)Nc2ccc([N+](=O)[O-])cc2)=C(C)N1
inactive: [1]; [7] 19% | [1]; [8] 19% | [1]; at 50.0 µM 56.4% | [2]; [7] 5% | [2]; [8] 5% | [3]; [7] 2% | [3]; [8] 2% | [3]; at 50.0 µM 52% | [4]; [7] 6% | [4]; [8] 6% | [4]; at 50.0 µM 64% | [5]; [7] -1% | [5]; [8] -1% | [5]; at 50.0 µM 60% | [6]; [7] -2% | [6]; [8] -2% | [6]; at 50.0 µM 28.1%
active: [2]; at 50.0 µM 74.3%

Cc1cccc2c1NC(c1c(C)[nH]c3ccccc13)C2 (stereo not given)
inactive: [1]; [7] 1% | [1]; [8] 10% | [1]; at 50.0 µM 28.8% | [2]; [7] -1% | [2]; [8] 5% | [2]; at 50.0 µM 25.3% | [3]; [7] -4% | [3]; [8] 8% | [3]; at 50.0 µM 27.2% | [4]; [7] 0% | [4]; [8] -2% | [4]; at 50.0 µM 30.4% | [5]; [7] -3% | [5]; [8] 17% | [5]; at 50.0 µM 30.1% | [6]; [7] -3% | [6]; [8] -22% | [6]; at 50.0 µM 67.2%

C(=N\Nc1c2ccccc2nc2ccccc12)/c1ccc2c(c1)OCO2
inactive: [1]; [7] 0% | [2]; [7] 7% | [3]; [7] 0% | [4]; [7] 2% | [5]; [7] -11% | [6]; [7] 1%
active: [1]; [8] 97% | [1]; at 50.0 µM 99.3% | [2]; [8] 99% | [2]; at 50.0 µM 84.8% | [3]; [8] 99% | [3]; at 50.0 µM 99.4% | [4]; [8] 89% | [4]; at 50.0 µM 82% | [5]; [8] 93% | [5]; at 50.0 µM 99.2% | [6]; [8] 98% | [6]; at 50.0 µM 99.3%

O=P1(O)c2ccccc2CS(=O)(=O)Cc2ccccc21
inactive: [1]; [7] 34% | [1]; [8] 31% | [1]; at 50.0 µM 21.4% | [2]; [7] 21% | [2]; [8] 24% | [2]; at 50.0 µM -11.1% | [3]; [7] 26% | [3]; [8] 53% | [3]; at 50.0 µM -24.2% | [4]; [7] 16% | [4]; [8] 29% | [4]; at 50.0 µM -13.2% | [5]; [7] 16% | [5]; [8] 46% | [5]; at 50.0 µM -19.8% | [6]; [7] 35% | [6]; [8] 43% | [6]; at 50.0 µM -42.8%

O=[N+]([O-])c1cc(C(F)(F)F)ccc1SSc1ccc(C(F)(F)F)cc1[N+](=O)[O-]
inactive: [1]; [7] 45% | [1]; at 50.0 µM 60.9% | [2]; [7] 39% | [2]; at 50.0 µM 50% | [3]; [7] 42% | [3]; at 50.0 µM 68.5% | [4]; [7] 42% | [4]; [8] 64% | [4]; at 50.0 µM 54.7% | [5]; [7] 42% | [5]; at 50.0 µM 66.7% | [6]; [7] 59% | [6]; at 50.0 µM 58.4%
active: [1]; [8] 86% | [2]; [8] 88% | [3]; [8] 93% | [5]; [8] 92% | [6]; [8] 88%

[O-][n+]1c2ccccc2cc2c1c1ccccc1n2O
inactive: [1]; [7] -1% | [1]; [8] 1% | [1]; at 50.0 µM 20.1% | [2]; [7] 0% | [2]; [8] 0% | [2]; at 50.0 µM 5.2% | [3]; [7] -7% | [3]; [8] -3% | [3]; at 50.0 µM 17.7% | [4]; [7] 4% | [4]; [8] 8% | [4]; at 50.0 µM 46.4% | [5]; [7] 6% | [5]; [8] 4% | [5]; at 50.0 µM 0.45% | [6]; [7] -4% | [6]; [8] -5% | [6]; at 50.0 µM 13.9%

CCO/C=C1N=C(/C=C/c2ccccc2Cl)OC/1=O
active: [1]; [8] 84% | [4]; [8] 81% | [5]; [8] 81% | [6]; [8] 86% | [6]; at 50.0 µM 71.7%
inactive: [1]; [7] -6% | [1]; at 50.0 µM 65% | [2]; [7] 13% | [2]; [8] 58% | [2]; at 50.0 µM 45.4% | [3]; [7] 9% | [3]; [8] 52% | [3]; at 50.0 µM 50.2% | [4]; [7] 9% | [4]; at 50.0 µM 20.2% | [5]; [7] 13% | [5]; at 50.0 µM 36.9% | [6]; [7] -2%
